# According to PubChem BioAssay AID588727 (Southern Research Specialized Biocontainment Screening …, 2011):
# In all, about 350,000 compounds went through this assay and about 450 (0.13%) were called active. No rule for the calls is given here. Not all results are given here. Potency and affinity values are given separately.
# Test: inhibitors of VEEV TC-83 cytopathic effect, confirmation, Vero cells (AID 588727)
# Details: VEEV TC-83 cytopathic effect inhibition, at 20 µM
# [1] = measured here: 10K pilot screen inhibition, stronger effect = higher value
# [2] = stronger effect = higher value unless noted
structure (smiles),measurement,setting,value
O=c1[nH]c(CSc2ncccn2)nc2c1cnn2-c1ccccc1,inhibition,stronger effect = higher value,5.59% (inactive)
same,inhibition,[1],3.44%
c1ccc(-n2ncc3c2ncn2nc(CSc4nc5ccccc5s4)nc32)cc1,inhibition,[2],inactive
CCc1ccc(OCC(=O)Nc2nnc(-c3ccco3)s2)cc1,inhibition,[2],0.88% (inactive)
Cc1ccc(-n2ncc3c(NCc4cccnc4)ncnc32)c(C)c1,inhibition,[2],1.66% (inactive)
Cc1ccc(-n2ncc3c(NCc4ccccn4)ncnc32)c(C)c1,inhibition,[2],1.72% (inactive)
Fc1ccc(-n2ncc3c(SCc4cccnc4)ncnc32)cc1,inhibition,[2],3.59% (inactive)
CSc1ncnc2c1cnn2-c1ccc(C)cc1C,inhibition,[2],8.17% (inactive)
COc1ccc(C(C(=O)NCC2CCCO2)N(Cc2ccc(F)cc2)C(=O)CNC(=O)c2ccco2)cc1OC (centres undefined),inhibition,[2],1.15% (inactive)
Cc1cc(O)ccc1N1C(=O)c2cccc3cc([N+](=O)[O-])cc(c23)C1=O,inhibition,[2],inactive
O=C1c2cccc3cc([N+](=O)[O-])cc(c23)C(=O)N1c1nncs1,inhibition,[2],inactive
Cc1ccc(C)c(OCc2cc(C(=O)N3CCN(c4ccccc4C)CC3C)no2)c1 (centres undefined),inhibition,[2],4.26% (inactive)
Cc1cc(C(=O)N(Cc2nnc(-c3ccc(Cl)cc3)o2)C(C)C)c2ccccc2n1,inhibition,[2],8.49% (inactive)
c1ccc(-c2cnnc(-c3ccccn3)n2)cc1,inhibition,[2],2.25% (inactive)
c1ccc(-c2nc(-c3ccccn3)no2)cc1,inhibition,[2],inactive
CCCCn1c(N)c(N(CCC(C)C)C(=O)CSc2nnc3ccccn23)c(=O)[nH]c1=O,inhibition,[2],0.96% (inactive)
COCCCNC(=O)/C=C/c1ccc(Cl)cc1,inhibition,[2],inactive
CN(C)CCCNC(=O)/C=C/c1ccc2c(c1)OCO2,inhibition,stronger effect = higher value,0.85% (inactive)
same,inhibition,[1],1.09%
Cc1cc(-c2nnc(CCC(=O)NC(C)c3ccc(F)cc3)o2)no1 (centres undefined),inhibition,stronger effect = higher value,0.09% (inactive)
same,inhibition,[1],1.8%
Nc1nnc(SCC(=O)OCC(=O)Nc2ccc(Br)cc2F)s1,inhibition,[2],1.19% (inactive)
COc1ccc(S(=O)(=O)N2CCOCC2)cc1C(=O)NCc1ccccc1CN1CCCC1,inhibition,[2],0.08% (inactive)
CCc1ccc(-c2nc(CSCC(=O)NCCCN3CCCC3=O)c(C)o2)cc1,inhibition,[2],3.51% (inactive)
O=C1N=C(N2CCCCC2)S/C1=C\c1ccccc1F,inhibition,[2],0.16% (inactive)
CCCOc1ccccc1/C=C1\SC(N)=NC1=O,inhibition,[2],2.5% (inactive)
CCOC(=O)C1CCCN(c2oc(-c3ccc(OC)cc3)nc2C#N)C1 (centres undefined),inhibition,[2],2.16% (inactive)
O=C(COC(=O)COc1ccccc1)NCCc1ccccc1,inhibition,[2],0.2% (inactive)
CCC(=NC(C)c1ccccc1)c1c(O)[nH]c(=O)[nH]c1=O (centres undefined),inhibition,[2],1.39% (inactive)
CCn1c(SCC(=O)N/N=C/c2ccc(OC)c(OC)c2)nc2ccccc21,inhibition,stronger effect = higher value,4.2% (inactive)
same,inhibition,[1],2.22%
C=CCSc1nc2ccccc2n1C(=O)/C=C/c1cc(OC)c(OC)c(OC)c1,inhibition,[2],2.65% (inactive)
CC(=O)N1CCC(N(CCCOC(C)C)S(=O)(=O)c2ccc([N+](=O)[O-])cc2)CC1,inhibition,[2],inactive
Cc1oc(-c2ccccc2Cl)nc1CSCC(=O)O,inhibition,[2],1.08% (inactive)
Cc1ccc(-c2nc(CSCC(=O)N3CCCC3)c(C)o2)cc1,inhibition,[2],inactive
Cc1onc(-c2ccccc2)c1C(=O)NC(=S)NNC(=O)c1ccncc1,inhibition,[2],1.78% (inactive)
CCN(CC)CCNC(=S)NC(=O)c1cn(-c2ccccc2)nc1-c1ccc(OC)cc1,inhibition,[2],inactive
O=C(NC(=S)NCCO)c1cn(-c2ccccc2)nc1-c1ccccc1,inhibition,[2],1.03% (inactive)
COc1ccc(NC(=O)c2cn(-c3ccccc3)nc2-c2ccncc2)cc1,inhibition,[2],8.65% (inactive)
Cc1onc(-c2ccccc2)c1C(=O)Nc1sc2c(c1C#N)CCC2,inhibition,[2],"2.67% [measured here: 10K pilot screen inhibition, stronger effect = higher value]"
same,outcome,[2],inactive
Cc1ccc(NC(=O)Nc2nnc(-c3ccccc3F)s2)cc1,inhibition,[2],0.72% (inactive)
Cc1ccc(S(=O)(=O)N(C)c2ccc(C(=O)Nc3c(C)n(C)n(-c4ccccc4)c3=O)cc2)cc1,inhibition,[2],2.04% (inactive)
Cn1ncc(Br)c1C(=O)O,inhibition,stronger effect = higher value,0.63% (inactive)
same,inhibition,[1],1.4%
CCC1CSC(Nc2ccc(C(=O)/C=C/c3cccc(C)c3)cc2)=N1 (centres undefined),inhibition,[2],32.8% (inactive)
CCC1CSC(Nc2ccc(C(=O)/C=C/c3ccc(Br)cc3)cc2)=N1 (centres undefined),inhibition,[2],0.39% (inactive)
Cc1cc(C(=O)NC2CCCc3c2cnn3-c2cccc(C)c2C)n(C)n1 (centres undefined),inhibition,[2],inactive
CC1=C(C(=O)NC2CCCc3c2cnn3-c2cccc(C)c2C)OCCO1 (centres undefined),inhibition,[2],1.75% (inactive)
COCCC(=O)NC1CCCc2c1cnn2-c1cccc(C)c1C (centres undefined),inhibition,[2],inactive
O=C(NC1CCCc2c1cnn2-c1ccc(F)cc1F)c1ccccn1 (centres undefined),inhibition,[2],inactive
O=C(NC1CCCc2c1cnn2-c1ccccc1F)c1ccncc1 (centres undefined),inhibition,[2],inactive
COc1ccc(C(=O)NC2CCCc3c2cnn3-c2cc(F)cc(F)c2)c(OC)n1 (centres undefined),inhibition,[2],0.41% (inactive)
O=C(CSc1nnc(Cc2ccccc2)c(=O)[nH]1)Nc1ccccc1,inhibition,[2],1.19% (inactive)
CC1CCCC(=NNC(=O)C2COc3ccccc3O2)C1 (centres undefined),inhibition,[2],1.68% (inactive)
C=CCNc1n[nH]c(=S)s1,inhibition,[2],0.53% (inactive)
Cc1cc(/C=C(\C#N)C(=O)Nc2ccccc2)c(C)n1-c1cccnc1,inhibition,[2],4.21% (inactive)
CCC(NC(=O)Cc1c(C)c2cc3c(cc2oc1=O)OC(C)(C)CC3)C(=O)O (centres undefined),inhibition,[2],0.65% (inactive)
C(=N\N1CCN(C(c2ccccc2)c2ccccc2)CC1)/c1ccc2c(c1)OCO2,inhibition,[2],inactive
COC(=O)c1c(C)[nH]c(C(=O)C(C)OC(=O)c2c(C)noc2C)c1C (centres undefined),inhibition,[2],inactive
O=C1N=C(N2CCOCC2)SC1=C1CCCCC1,inhibition,[2],1.03% (inactive)
CCN(CCNC(=O)C1CCN(Cc2nc(-c3ccc(Cl)cc3)oc2C)CC1)c1ccccc1,inhibition,[2],inactive
Cc1cc(N2CCN(Cc3nc(-c4ccc(F)cc4)oc3C)CC2)cc(C)n1,inhibition,[2],0.13% (inactive)
Cc1oc(-c2ccc(Cl)cc2)nc1CN1CCC(C(=O)NCC2CCCO2)CC1 (centres undefined),inhibition,[2],0.22% (inactive)
Cc1ccccc1-c1nc(CN2CCC(C(=O)NCCCN3CCCC(C)C3)CC2)c(C)o1 (centres undefined),inhibition,[2],9.38% (inactive)
Cc1cccc(N2CCN(Cc3nc(-c4cccc(Cl)c4)oc3C)CC2)n1,inhibition,[2],inactive
Cc1oc(-c2ccc(Cl)cc2)nc1CN1CCC(C(=O)NCCCN2CCOCC2)CC1,inhibition,[2],2.07% (inactive)
CC(=O)c1cccc(-n2c(CCC(=O)O)ccc2-c2cccs2)c1,inhibition,[2],inactive
COc1ccc(-c2nnc(SCC(=O)c3cccs3)n2-c2ccc(Cl)cc2)cc1,inhibition,[2],8.15% (inactive)
O=C(N/N=C/c1cccnc1)C12CC3CC(CC(C3)C1)C2,inhibition,[2],2.16% (inactive)
Cc1[nH]c2ccc(F)cc2c1CCN(Cc1cccnc1)C(=S)Nc1cccc(F)c1,inhibition,[2],2.61% (inactive)
O=C(O)/C(=C\c1ccc(-c2ccc(F)cc2)o1)c1ccccc1,inhibition,[2],1.57% (inactive)
CN(C)CC1CC/C(=C\c2ccc(O)cc2)C1=O (centres undefined),inhibition,[2],inactive
COc1cccc(/C=C2/CCC(CN(C)C)C2=O)c1 (centres undefined),inhibition,[2],48.7% (inactive)
O=C(CSc1nc2c([nH]c3ccccc32)c(=O)n1-c1ccccc1F)NCC1CCCO1 (centres undefined),inhibition,[2],9.1% (inactive)
CCCN(Cc1nnc(-c2cccs2)o1)C(=O)c1cccc(S(=O)(=O)N2CCOCC2)c1,inhibition,[2],3.36% (inactive)
O=C(c1cc(S(=O)(=O)N2CCCCC2)ccc1F)N1CCCCC1,inhibition,[2],2.62% (inactive)
Cc1cc(C)nc(-n2nc(C)c(Oc3ccccc3O)c2C)n1,inhibition,[2],2.08% (inactive)
Cc1nn(-c2ccccn2)c(C)c1Oc1ccccc1O,inhibition,[2],0.59% (inactive)
CCOc1ccc(-c2ccc(SCc3ccccn3)nn2)cc1,inhibition,[2],8.3% (inactive)
Cc1[nH]c(C)c(S(=O)(=O)N2CCN(c3cccc(Cl)c3)CC2)c1C(=O)N1CCCC1,inhibition,[2],1.13% (inactive)
Cc1[nH]c(C)c(S(=O)(=O)N2CCN(c3cccc(C(F)(F)F)c3)CC2)c1C(=O)N1CCCC1,inhibition,[2],0.9% (inactive)
S=C(NCCCN1CCOCC1)N1CCN(c2nc(-c3ccc(Cl)cc3)cs2)CC1,inhibition,[2],1.38% (inactive)
N=C1C(c2nc(-c3ccc(F)cc3)cs2)=C(O)CN1CCCN1CCOCC1,inhibition,stronger effect = higher value,1.67% (inactive)
same,inhibition,[1],0.31%
CCc1cc(=O)oc2cc(C)cc(OC(C)C(=O)NCCN3CCOCC3)c12 (centres undefined),inhibition,[2],2.06% (inactive)
CC(C)CCSc1nc2ccccc2[nH]1,inhibition,[2],0.68% (inactive)
COc1ccc(OC)c(C(=O)COC(=O)COc2ccccc2F)c1,inhibition,[2],0.88% (inactive)
Cc1ccc(OCCCCN2CCCCC2)c(Br)c1,inhibition,[2],inactive
Cc1ccc(OCCCCN2CCC(C)CC2)c(Br)c1,inhibition,[2],0.3% (inactive)
CN(Cc1ccccc1)C(=O)COC(=O)c1cc(Cl)nc(Cl)c1,inhibition,[2],2.37% (inactive)
Cc1ccc(NC(=O)c2cccc(S(=O)(=O)N3CCN(C)CC3)c2)cc1F,inhibition,[2],inactive
COC(=O)c1c(NC(=O)c2ccccc2)sc2c1CC(C)(C)NC2(C)C,inhibition,[2],1.35% (inactive)
CCOc1ccc(C(=O)Nc2sc3c(c2C(=O)OC)CC(C)(C)NC3(C)C)cc1,inhibition,[2],10.2% (inactive)
COc1ccc(NC(=O)C2CCN(S(=O)(=O)c3cccc4nonc34)CC2)cc1,inhibition,[2],1.18% (inactive)
O=C(O)c1ccccc1NN=Cc1ccccc1,inhibition,[2],0.89% (inactive)
O=C(O)c1cccc(N/N=C/c2cc(Br)cc(Br)c2O)c1,inhibition,[2],0.48% (inactive)
COc1ccc(CN2CCN(c3ccccc3F)CC2)cc1O,inhibition,[2],0.89% (inactive)
CCc1ccc(Nc2nc(N3CCOCC3)nc(N3CCOCC3)n2)cc1,inhibition,[2],0.26% (inactive)
Cn1cc(Br)c(C(=O)NNC(=O)c2ccc(Cl)cc2)n1,inhibition,[2],0.65% (inactive)
CCCCC#Cc1cncc(C(=O)NN)c1,inhibition,[2],1.61% (inactive)
CC1CCN(c2ccc(C(=O)O)cc2NS(=O)(=O)c2ccc(Br)cc2)CC1,inhibition,[2],inactive
CC(=O)Nc1cccc(Oc2ncnc3scc(-c4ccc(C)cc4)c23)c1,inhibition,[2],7.98% (inactive)
CC(=O)Nc1cccc(Oc2ncnc3scc(-c4ccccc4)c23)c1,inhibition,[2],11% (inactive)
